Active and inactive are the calls of the source. The calls were made as follows: active = hit-call score of the fitted dose curve at least 0.9, where 1 is the maximum; inactive = score below 0.9.

Read-out in the assay: Monocyte Chemoattractant Protein-1 (MCP1), CCL2 (gene 6347)
The assay can be described thus: BSK_4H_MCP1: BioMAP Diversity Plus: 4H Assay for Monocyte Chemoattractant Protein-1 (MCP1) Biomarker Activity (AID 2283018). To be noted: primary human endothelial cells (HUVEC); actives raise or lower the signal. In outline:
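Human umbilical vein endothelial cells (4H system) exposed to chemicals for 24 h in 96-well format. MCP-1 measured by ELISA; bidirectional fitting against DMSO, with SRB total-protein staining in parallel cultures for cytotoxicity.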
As for `CN(C)C(=O)NC1(c2ccccc2)CCN(CCC[C@]2(c3ccc(Cl)c(Cl)c3)CCCN(C(=O)c3ccccc3)C2)CC1`, the result was inactive. The same measure, in the same setting: under `CCCCOC(=O)CCCCC(=O)OCCCC` stands “inactive”. Regarding `C=CCCCCCCCCCCCC`, the outcome was inactive.

Turning to `Nc1nc(Cl)nc2c1ncn2[C@H]1C[C@H](O)[C@@H](CO)O1`, the outcome was inactive. Consider `Cc1ccc(C(C)(C)C)c(O)c1`, for which the result was inactive. As for `Oc1ccccc1O`, the result was inactive. In the case of `CCCCC(CC)COC(=O)CCCCCCCC(=O)OCC(CC)CCCC` (centres undefined), the result was inactive. As for `CC(=O)[C@@]1(O)CC[C@H]2[C@@H]3CCC4=CC(=O)CC[C@]4(C)[C@H]3CC[C@@]21C`, the outcome was inactive. For the compound `CCCCCCCCCCCCCCOS(=O)(=O)O`, the result was inactive. On the same count and under the same terms, under `O=C(O)c1cccnc1` stands “inactive”; under `Nc1nc(=S)c2[nH]cnc2[nH]1`, “inactive”.

Turning to `CCN(CC)CCOc1ccc(C(=C(Cl)c2ccccc2)c2ccccc2)cc1`, the concentration at half-maximal activity (AC50) was 9.04 µM (active). `CCCCc1nc2cccnc2n1Cc1ccc(-c2ccccc2-c2nnn[nH]2)cc1`: the result was inactive. For the compound `CC(C)c1cccc(C(C)C)c1`, the result was inactive. As to `O=C1O[C@H]([C@H](O)CO)C(O)=C1O`, the result was inactive. Turning to `O=[Si]=O`, the result was inactive.

On to `CC(=O)O`, for which the outcome was inactive. In the case of `CS(=O)(=O)c1ccc([C@@H](C[C@H]2CCC(=O)C2)C(=O)Nc2cnccn2)cc1Cl`, the outcome was inactive. Turning to `CC(C)(O)c1ccc(CNC(=O)c2cccnc2Oc2ccc(F)cc2)cc1`, the outcome was inactive. Take `O=NO`: the outcome was inactive.

With `CC(=O)O[C@]1(C(C)=O)CC[C@H]2[C@@H]3C=C(Cl)C4=CC(=O)[C@@H]5C[C@@H]5[C@]4(C)[C@H]3CC[C@@]21C`, the result was inactive.

On to `CCCCC(CC)CO` (centres undefined), for which the result was inactive. `COc1ccc(OC(F)(F)F)cc1CN[C@H]1CCCN[C@H]1c1ccccc1`: the outcome was inactive.

As to `CCc1nc(N)nc(N)c1-c1ccc(Cl)cc1`, the outcome was inactive. The same measure, in the same setting: in the case of `O=C1CCCCC1` it was “inactive”; in that of `O=C(O)CN(CC(=O)O)CC(=O)O`, “inactive”; in that of `CC(=O)OC1CC(C)OC(C)O1` (centres undefined), “inactive”. As to `COC(=O)[C@H]1[C@H]2C[C@@H]3c4[nH]c5cc(OC)ccc5c4CCN3C[C@H]2C[C@@H](OC(=O)c2cc(OC)c(OC)c(OC)c2)[C@@H]1OC`, the concentration at half-maximal activity (AC50) was 5.85 µM (active). In the case of `CCCC[C@H]1CN(CC2CCOCC2)C(=O)OC12CCN(C1(C)CCN(C(=O)c3c(C)ncnc3C)CC1)CC2`, the result was inactive.

The term AC50 denotes the midpoint of the concentration-response curve, whichever way the signal moves.
